Calls of active or inactive are those of the source.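 Rule for the calls: active = high combined rank on largest and smallest cell-count-weighted shift across three tests, rank score above 45, floors 50 and 25 (some results past the limit were not filed as active); inactive = the rest.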

The nature of the assay: activators of LNCaP cell differentiation, retest, confirmation, side scatter shift, flow cytometry (AID 1069).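 Note: LNCaP human prostate cancer cells in low-serum medium with charcoal-stripped FBS; percent of cells with raised granularity gated so DMSO controls show 10%.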 The conditions noted are these: 4 d, stronger effect = higher value.

With `Cc1ccccc1CS(=O)(=O)CCC(=O)NCCCN1CCN(c2ccccc2F)CC1`, the side scatter shift runs as follows: (at 100 µM) 56.5% (active); (side scatter shift, at 10 µM) 6.05%.

In the case of `Cc1ccc(C)c(N2CCN(CCCNC(=O)Cn3cc4c(n3)CCCCC4)CC2)c1`, the side scatter shift by setting is: (at 100 µM) 0% (inactive); (side scatter shift, at 10 µM) 7.55%.

Consider `COc1ccc(-c2noc(-c3cc(Cl)ccc3Cl)n2)cc1OC`, for which the side scatter shift runs as follows: (at 100 µM) 49.4% (inactive); (side scatter shift, at 10 µM) 7.6%.

`COc1ccc(N2CCN(CCCNC(=O)C3CCCN(S(=O)(=O)c4cnc[nH]4)C3)CC2)cc1` (stereo not given): the side scatter shift (at 100 µM) is 32.3% (inactive) and the side scatter shift (side scatter shift, at 10 µM) was 4.05%.

Take `CCCS(=O)(=O)N1CCCC(C(=O)NCCCN2CCN(c3cccc(Cl)c3)CC2)C1` (stereo not given): the side scatter shift is, setting by setting: (at 100 µM) 17% (inactive); (side scatter shift, at 10 µM) 6.55%.

In the case of `COc1ccc(Nc2nc(N3CCCC3)c3ccccc3n2)cc1`, the side scatter shift by setting is: (at 100 µM) 14% (inactive); (side scatter shift, at 10 µM) 21.6%.

As for `COc1ccc(OC)c(CNC(=O)CCNC(=O)Cn2ccc3ccccc3c2=O)c1`, the side scatter shift runs as follows: (at 100 µM) 12.7% (inactive); (side scatter shift, at 10 µM) 7.3%.

As to `CCc1ccc(-c2nc(CN3CCC(C(=O)NCc4ccco4)CC3)c(C)o2)cc1`, the side scatter shift runs as follows: (at 100 µM) 20% (inactive); (side scatter shift, at 10 µM) 16.5%.

In the case of `CCC(C(=O)Nc1ccccc1OC)n1c(C(=O)OC)cc2ccsc21` (stereo not given), the side scatter shift was 12.2% (inactive) (at 100 µM) and 2.5% (side scatter shift, at 10 µM).

In the case of `COc1ccc(CCn2c(=N)c(C(=O)NCc3ccco3)cc3c(=O)n4ccccc4nc32)cc1`, the side scatter shift was 59.4% (inactive) (at 100 µM) and 4.85% (side scatter shift, at 10 µM).

With `CCOC(=O)N1CCN(S(=O)(=O)c2ccc(C(=O)Nc3nc4ccccc4s3)cc2)CC1`, the side scatter shift (at 100 µM) is 11.7% (inactive) and the side scatter shift (side scatter shift, at 10 µM) came to 5.15%.

`Cc1cc2c(=O)n(CC(=O)N3CCN(c4ccccc4)CC3)cnc2s1`: the side scatter shift (at 100 µM) is 30.4% (inactive) and the side scatter shift (side scatter shift, at 10 µM) came out at 5.8%.

As for `COc1cc2c(C(=O)NCCCN3CCN(c4cccc(Cl)c4)CC3)cn(C)c(=O)c2cc1OC`, the side scatter shift by setting is: (at 100 µM) 53.3% (inactive); (side scatter shift, at 10 µM) 15.4%.

Consider `C=C(C)Cn1c(-c2ccccc2)nc2ccccc21`, for which the side scatter shift is 6.3% (inactive) (at 100 µM) and 4.15% (side scatter shift, at 10 µM).

`COC(=O)c1cc2oc3ccccc3c2n1CC(=O)Nc1ccccc1OC`: the side scatter shift by setting is: (at 100 µM) 18.9% (inactive); (side scatter shift, at 10 µM) 8.8%.

In the case of `CN1C(=O)c2ccc(S(=O)(=O)c3ccc(C(=O)O)cc3)cc2C1=O`, the side scatter shift reads like this: (at 100 µM) 7.2% (inactive); (side scatter shift, at 10 µM) 5.75%.

Take `Cc1cc(C)n2nc(SCC(=O)Nc3ccc(F)cc3)nc2n1`: the side scatter shift (at 100 µM) is 4% (inactive) and the side scatter shift (side scatter shift, at 10 µM) was 2.8%.

With `CCc1ccc(-c2nc(CN3CCC(C(=O)NCc4ccc(F)cc4)CC3)c(C)o2)cc1`, the side scatter shift runs as follows: (at 100 µM) 0% (inactive); (side scatter shift, at 10 µM) 17.9%.

`COc1ccc(CCNC(=O)C2CCN(Cc3nc(-c4cccc(Cl)c4)oc3C)CC2)cc1OC`: the side scatter shift is 20% (inactive) (at 100 µM) and 12.2% (side scatter shift, at 10 µM).

Turning to `COC(=O)CN1CCN(C(=O)c2ccc(F)cc2)c2ccccc2C1`, the side scatter shift is, setting by setting: (at 100 µM) 12.5% (inactive); (side scatter shift, at 10 µM) 3.1%.

Take `Cc1oc(-c2cccc(Cl)c2)nc1CN1CCC(C(=O)NCC2CCCO2)CC1` (stereo not given): the side scatter shift runs as follows: (at 100 µM) 33.9% (inactive); (side scatter shift, at 10 µM) 8.8%.

As to `Cc1cccc(N2CCN(C(=O)CCNC(=O)Cn3ccc4ccccc4c3=O)CC2)c1C`, the side scatter shift by setting is: (at 100 µM) 0% (inactive); (side scatter shift, at 10 µM) 2%.

As for `CCN(CC)CCNC(=O)c1cc2c(-c3ccc(Cl)cc3)nn(C)c2s1`, the side scatter shift was 24% (inactive) (at 100 µM) and 64.8% (side scatter shift, at 10 µM).

Consider `O=C(CCNC(=O)Cn1ccc2ccccc2c1=O)NCCCN1CCN(c2ccccc2F)CC1`, for which the side scatter shift (at 100 µM) was 35.7% (inactive) and the side scatter shift (side scatter shift, at 10 µM) came to 6.15%.

As to `O=C(NCC(c1cccnc1)N1CCOCC1)c1cccc(Cl)c1` (stereo not given), the side scatter shift is, setting by setting: (at 100 µM) 11.4% (inactive); (side scatter shift, at 10 µM) 13.9%.

With `c1ccc(CSc2nnc(-c3cccs3)n2Cc2ccco2)cc1`, the side scatter shift reads like this: (at 100 µM) 20% (inactive); (side scatter shift, at 10 µM) 6.7%.

For the compound `COc1ccc(-c2ccc(-c3noc(-c4ccccc4)n3)c(OC)n2)cc1`, the side scatter shift was 56.7% (inactive) (at 100 µM) and 22.5% (side scatter shift, at 10 µM).

Consider `CC(C)(C)c1ccc(C(O)CCCN2CCC(C(O)(c3ccccc3)c3ccccc3)CC2)cc1` (stereo not given), for which the side scatter shift was 16.7% (inactive) (at 100 µM) and 14.8% (side scatter shift, at 10 µM).

With `O=C(NCCCN1CCN(c2cccc(Cl)c2)CC1)c1nc(-c2ccncc2)no1`, the side scatter shift (at 100 µM) is 36.1% (inactive) and the side scatter shift (side scatter shift, at 10 µM) is 2.15%.

`CC(=O)c1cccc(NC2c3ccccc3C(=O)N2Cc2ccc3c(c2)OCO3)c1` (stereo not given): the side scatter shift is 24% (inactive) (at 100 µM) and 4.25% (side scatter shift, at 10 µM).

With `COC(=O)Nc1sccc1C(=O)Nc1sccc1C(=O)OC`, the side scatter shift reads like this: (at 100 µM) 18.8% (inactive); (side scatter shift, at 10 µM) 8.85%.

On to `Cn1c(C(=O)NCCCN2CCN(c3ccccc3F)CC2)cc2c(=O)[nH]c3ccccc3c21`, for which the side scatter shift reads like this: (at 100 µM) 33.3% (inactive); (side scatter shift, at 10 µM) 11.1%.

`CCn1c(=O)cc(OCC(=O)O)c2ccccc21`: the side scatter shift runs as follows: (at 100 µM) 31.8% (inactive); (side scatter shift, at 10 µM) 6.7%.

`COc1ccc(-c2noc(CCC(=O)NCCCN3CCC(C)CC3)n2)cc1`: the side scatter shift is 23.8% (inactive) (at 100 µM) and 4.9% (side scatter shift, at 10 µM).

`CCCc1cc(-c2n[nH]c(C)c2-c2ccc(C(=O)OCC)o2)c(O)cc1O`: the side scatter shift is, setting by setting: (at 100 µM) 42.9% (inactive); (side scatter shift, at 10 µM) 5.15%.

Consider `O=C(NCCCN1CCN(c2ccc(F)cc2)CC1)c1cccc(N2CCCC2=O)c1`, for which the side scatter shift (at 100 µM) is 51.9% (active) and the side scatter shift (side scatter shift, at 10 µM) was found to be 13.7%.

Regarding `Cc1ccc2c(c1)NC(=O)C(CC(=O)NCCCN1CCN(c3cc(C)ccc3C)CC1)O2` (stereo not given), the side scatter shift reads like this: (at 100 µM) 30.1% (inactive); (side scatter shift, at 10 µM) 2.95%.

In the case of `O=C(NCCCN1CCN(c2ccccc2F)CC1)C1CCN(S(=O)(=O)c2cccs2)CC1`, the side scatter shift by setting is: (at 100 µM) 22.7% (inactive); (side scatter shift, at 10 µM) 3.7%.

For the compound `COc1ccc(-c2noc(CCC(=O)NCCCN3CCC(Cc4ccccc4)CC3)n2)cc1`, the side scatter shift by setting is: (at 100 µM) 21.7% (inactive); (side scatter shift, at 10 µM) 28.6%.

In the case of `COC(=O)c1ccccc1S(=O)(=O)N(Cc1cc2cc3c(cc2[nH]c1=O)OCO3)C1CCCCC1`, the side scatter shift (at 100 µM) is 50% (inactive) and the side scatter shift (side scatter shift, at 10 µM) was found to be 8.05%.

(Values after PubChem BioAssay AID1069 (NMMLSC, 2008).)
